{
  "source": "ChEMBL document CHEMBL3988442",
  "about": "“University of Dundee, Small-Polar-MMV Screening Library” (2021)",
  "data": [
    {"organism": "Homo sapiens", "assay": "To identify inhibition of the IFN signalling (Jak-Stat) pathway via expression of an eGFP reporter gene under the control of an IFN-stimulated response element (ISRE) containing MxA promoter.", "type": "functional", "parameters": "scale not given: direction of the effect not stated beside the values", "conditions": "30 µM", "units": {"Percent Effect": "%"}, "values": [
      {"smiles": "CC(C)COC(C)C(=O)NCc1ccc(OC(C)C)nc1", "note": "(stereo not given)", "Percent Effect": -12.7},
      {"smiles": "CCc1n[nH]c(C2CN(CCc3cccs3)CCO2)n1", "note": "(stereo not given)", "Percent Effect": -6.82},
      {"smiles": "CC(=O)N1CCCC(c2ccc(Nc3nc(C)cc(C)n3)cn2)C1", "note": "(stereo not given)", "Percent Effect": 4.23},
      {"smiles": "CN(CC1(O)CCCN(CCC2CCCCC2)C1=O)C1CCOCC1", "note": "(stereo not given)", "Percent Effect": 6.58},
      {"smiles": "Cc1noc(C2CCC3(CCN(C(=O)c4c(C)noc4C)CC3)O2)n1", "note": "(stereo not given)", "Percent Effect": 5.82},
      {"smiles": "COc1ncccc1NC(=O)N1CCC(CNC(C)=O)CC1", "Percent Effect": 20.5},
      {"smiles": "CN1CCN(CCCNC(=O)c2cc(Cl)c3c(c2)OCO3)CC1", "Percent Effect": -22.6},
      {"smiles": "O=C(NS(=O)(=O)c1ccc2c(c1)OCCO2)c1ccc(Br)cc1F", "Percent Effect": -21.1},
      {"smiles": "CCN1CCC(CNC(=O)C2(c3cccc(C)c3)CC2)C1", "note": "(stereo not given)", "Percent Effect": 13.3},
      {"smiles": "CC(C)N(C)Cc1cnc2n1CCN(CCc1ccccc1)C2", "Percent Effect": -8.89},
      {"smiles": "CNc1nc2c(c(C(=O)N3CCCC3)n1)CN(Cc1nccn1C)CC2", "Percent Effect": 8.05},
      {"smiles": "Cc1ccc(-n2nnc(CC(=O)N3CCSCC3)c2C)cc1", "Percent Effect": -2.27},
      {"smiles": "Cc1nc(CN2CCCC(N(C)Cc3nnsc3Cl)C2)no1", "note": "(stereo not given)", "Percent Effect": -2.55},
      {"smiles": "Cc1nc(-c2ccccc2)sc1C(=O)NCCNc1ncccn1", "Percent Effect": 8.09},
      {"smiles": "Cc1cc(=O)n(CC(=O)NCCC(C)C)c(-c2cccc(Cl)c2)n1", "Percent Effect": 2.45},
      {"smiles": "CCn1ccnc1CN(C)C1CCCN(CCc2ccccc2)C1", "note": "(stereo not given)", "Percent Effect": -8.38},
      {"smiles": "CCN1CCN(c2ncc(-c3cc(C)no3)c(-c3ccoc3C)n2)CC1", "Percent Effect": -1.91},
      {"smiles": "COc1ccccc1CC(=O)N1CCC(NCc2c[nH]nc2C)CC1", "Percent Effect": 2.04},
      {"smiles": "CN(Cc1cccc(F)c1)C1CCN(CCc2ccccn2)CC1", "Percent Effect": 20.8},
      {"smiles": "CC(C)c1nc2n(n1)CC(NCc1nc(-c3cccnc3)no1)CC2", "note": "(stereo not given)", "Percent Effect": -3.81}
    ]}
  ]
}
